Assay outcomes as filed in PubChem BioAssay.
Mtb BioA inh: M. tuberculosis BioA enzyme inhibitors, primary screen, biochemical, plate reader, single point, HTS. inhibition, % at 9.99 µM. purified M. tuberculosis BioA enzyme. hit rate 0.096% among 360,000; in the data active = inhibition above about 40%; inconclusive = no clear call, values can overlap the other calls
Rv3671c protease: Rv3671c serine protease inhibitors, primary screen, biochemical, fluorescence polarization, M. tuberculosis H37Rv; hit rate 0.048% among 320,000; P9WHR9; inhibition, % at 5.96 µM; AID 2606, 2010; in the data active = inhibition above about 38%;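 also: extracellular domain of Rv3671c used as enzyme; 0% = enzyme with DMSO and 100% = no enzyme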
Target sequence (P9WHR9 whole entry, looked up, the tested form may be a part): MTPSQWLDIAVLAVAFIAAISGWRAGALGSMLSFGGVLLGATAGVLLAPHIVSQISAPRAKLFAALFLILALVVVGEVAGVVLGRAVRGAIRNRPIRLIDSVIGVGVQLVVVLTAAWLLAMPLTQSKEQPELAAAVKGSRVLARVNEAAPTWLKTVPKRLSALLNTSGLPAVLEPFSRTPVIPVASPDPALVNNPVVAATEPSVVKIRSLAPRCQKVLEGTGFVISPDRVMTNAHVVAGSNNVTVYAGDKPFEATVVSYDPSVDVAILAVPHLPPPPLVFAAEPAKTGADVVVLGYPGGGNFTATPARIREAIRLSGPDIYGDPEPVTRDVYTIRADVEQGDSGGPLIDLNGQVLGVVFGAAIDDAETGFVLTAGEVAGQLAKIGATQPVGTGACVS
Mtb FBA inh: Mtb FBA enzyme inhibitors, primary screen, biochemical, fluorescence, strain H37Rv. Fructose-bisphosphate aldolase (Mycobacterium tuberculosis (strain ATCC 25618 / H37Rv)), …. purified M. tuberculosis FBA, fluorescence read-out. inhibition, % at 1 µM. hit rate 2.3% among 360,000. AID 588726, 2011; in the data active = inhibition above about 27%;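 also: 0% = vehicle and 100% = reference inhibitor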
FadD28 binding: inhibitors of FadD28 bisubstrate probe binding, primary screen, biochemical, fluorescence polarization, single point | inhibition, % at 12.5 µM | hit rate 0.22% among 360,000 | Mycobacterium tuberculosis FadD28 fatty-acid-AMP ligase; in the data active = inhibition above about 8.5%, passing the limit was not always enough; inconclusive = no clear call, values can overlap the other calls
GDH-TPI inh: GDH-TPI coupling enzyme inhibitors, primary screen, artefact control for M. tuberculosis FBA inhibitor project, biochemical, absorbance, full deck; GDH-TPI coupled enzyme counterscreen, NADH absorbance; inhibition, % at 4.8 µM; hit rate 1.2% among 360,000; AID 588335, 2011; in the data active = inhibition above about 30%;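 also: 0% = DMSO wells and 100% = wells lacking the enzyme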
* hit, by the source's call; ? = inconclusive; . = not tested or not shown; + = active, no number. An excerpt weighted towards active compounds, which were near 3% of everything screened.

SMILES	Mtb BioA inh	Rv3671c protease	Mtb FBA inh	FadD28 binding	GDH-TPI inh
CO[C@@H]1CN(C)C(=O)c2ccc(NC(=O)C3CC3)cc2OC[C@H](C)N(C(=O)c2ccncc2)C[C@H]1C	-1	.	.	.	.
COc1ccc(C2CC(c3cccs3)n3nc(N)nc3N2)cc1 (stereo unspecified)	0	4	135*	-3	24
COc1ccccc1-c1cn(CC[C@@H]2CC[C@@H](NC(=O)c3ccccc3F)[C@@H](CO)O2)nn1	0	.	.	.	.
Cc1c(O)c(=O)c2ccccc2n1C	-1	7	150*	1	25
O=C(OCC(=O)N1CCOCC1)c1ccccc1O	1	0	0	-3	-5
COc1ccc(CCNC(=O)c2cc3c(=O)n4ccccc4nc3n(C3CCCCC3)c2=N)cc1	0	5	16	-9	0
COC(=O)Cc1c(C)c2ccc(OCC(=O)N(C)C3CCS(=O)(=O)C3)cc2oc1=O (stereo unspecified)	0	3	114*	-2	17
COC(=O)c1ccc(N)cc1O	-1	-2	-1	-2	12
Cc1ccc(NC(=O)/C(=C\c2cccs2)NC(=O)c2ccccc2)cc1	.	-10	2	-2	18
CCOC(=O)c1cc2c(nc1N)CCCC2	.	3	139*	-2	17
CNc1ccccc1C(=O)OC	-1	-1	3	0	1
Nc1ccc2c(c1)oc1ccccc12	-1	0	57*	0	13
COc1ccccc1NC(=O)CN(c1ccccc1)S(=O)(=O)c1ccccc1	0	-2	8	-1	15
CN1C(=O)c2cc(NC(=O)NC3CCCC3)ccc2OC[C@H]2O[C@@H](CC(=O)O)CC[C@@H]21	-3	.	.	.	.
COc1ccc(C(=O)OCC(=O)NCC2CCCO2)cc1 (stereo unspecified)	.	-16	2	-1	1
COc1ccccc1-c1cnc2c(c1)C(=O)N([C@@H](C)CO)C[C@@H](C)[C@@H](CN(C)Cc1cccc(F)c1)O2	4	.	.	.	.
C[C@H](NC(=O)C[C@@H]1CC[C@H](NC(=O)c2cccnc2)[C@H](CO)O1)c1ccccc1	-1	.	.	.	.
O=C(Oc1cc2oc(=O)c3c(c2cc1Cl)CCCC3)c1ccco1	-1	-4	+	-5	15
C[C@@H]1CN([C@@H](C)CO)C(=O)c2cc(NS(=O)(=O)c3cccs3)ccc2O[C@@H](C)CCCCO[C@@H]1CN(C)Cc1ccncc1	-5	.	.	.	.
COCCN1C=C(C(=O)OC)C(c2ccc(Cl)cc2)C(C(=O)OC)=C1	.	7	+	-5	9
Cc1noc(C)c1NC(=O)N(C)C[C@@H]1Oc2c(NC(=O)Nc3ccc(F)cc3)cccc2C(=O)N([C@@H](C)CO)C[C@@H]1C	3	.	.	.	.
CCC(NC(=O)OCc1ccccc1)C(=O)Oc1ccc2ccc(=O)oc2c1 (stereo unspecified)	-1	3	+	0	20
Nc1ncc(-c2ccc([N+](=O)[O-])cc2)cn1	-2	-18	-1	-1	54*
CCN(CCCNc1cc2c(c(N)c1S(=O)(=O)O)C(=O)c1ccccc1C2=O)c1ccccc1	-1	.	4	29*	-1
CCN(CC)c1ccc(/C=C2\C(=O)c3ccc(C(=O)O)cc3C2=O)cc1	.	-23	-11	25*	1
SMILES	Mtb BioA inh	Rv3671c protease	Mtb FBA inh	FadD28 binding	GDH-TPI inh
CCN(CC)CC(C)(C)C(=O)/C=C/c1ccc(/C=C/C(=O)C(C)(C)CN(CC)CC)cc1	.	.	-3	-2	59*
O=C(c1ccco1)N1CCN(C(=O)c2ccco2)CC1	.	.	2	-2	.
CCCC(=O)Nc1ccc(N2CCN(S(C)(=O)=O)CC2)cc1	.	5	1	-1	2
O=C(NCc1ccco1)c1cnc2sccn2c1=O	4	4	1	1	33*
Cc1ccc(/C=N/N=C2/NC(=O)C(CC(=O)Nc3ccc(Cl)cc3)S2)o1 (stereo unspecified)	2	0	-1	-2	41*
Cc1ccc(/C=N/NC(=O)c2ccc(NC(=O)c3ccccc3Cl)cc2)o1	0	-1	-6	-6	49*
C[C@@H]1CN([C@H](C)CO)C(=O)c2cc(NC(=O)c3ccncc3)ccc2O[C@@H]1CN(C)Cc1ccc2c(c1)OCO2	1	.	.	.	.
COc1cc(C=Cc2nnc3c4ccccc4cnn23)cc(OC)c1OC	0	.	-1	-1	55*
C=CCn1c(N)c(C(=O)Nc2ccccc2)c2nc3ccccc3nc21	0	-7	10	-6	5
Cc1ccc(S(=O)(=O)Nc2ccc3c(c2)C(=O)N([C@@H](C)CO)C[C@@H](C)[C@H](CN(C)S(=O)(=O)c2ccccc2)O3)cc1	3	.	.	.	.
COc1ccccc1/C=C/C(=O)Nc1cccnc1	29	-7	2	-4	35*
Cc1ccc2[nH]c3c(=O)n(CCN4CCNCC4)cnc3c2c1	-2	2	12	-1	-5
CCC(=O)Nc1ccc2c(c1)OC[C@@H](C)N(Cc1ccccc1OC)C[C@H](C)[C@@H](OC)CN(C)C2=O	4	.	.	.	.
CCOc1ccccc1-n1c(N)c(C(N)=O)sc1=S	-1	4	-2	-3	32*
Cc1ccc(C=NNc2nc3c([nH]2)c(=O)n(C)c(=O)n3C)cc1	-3	.	5	1	46*
CCOc1cc(/C=N/Nc2ccc(S(=O)(=O)Nc3ccccc3C(=O)O)cc2[N+](=O)[O-])cc(Cl)c1O	0	.	-8	25*	27
CCN1c2ccccc2-c2nc3ccccc3n2C1c1ccco1 (stereo unspecified)	2	-7	+	-6	9
CCC(=O)N1C[C@H](O)COC[C@H]2O[C@@H](CC(=O)NCc3ccccc3Cl)CC[C@@H]21	1	.	.	.	.
C[C@@H]1CN([C@H](C)CO)C(=O)c2cc(NS(=O)(=O)c3ccccc3)ccc2O[C@H]1CN(C)C(=O)Nc1ccc(F)cc1	0	.	.	.	.
N#Cc1cccc(-c2ccc([C@@H]3[C@@H](CO)N4CCCCN(Cc5ccccc5F)C[C@@H]34)cc2)c1	4	.	.	.	.
COc1ccc2[nH]c(=O)c(CN(CCO)C(=O)c3cccs3)cc2c1	-1	-1	8	1	7
COc1cc2cc(C(=O)N3CC(COS(C)(=O)=O)c4ccc(O)cc43)[nH]c2c(OC)c1OC (stereo unspecified)	.	.	-1	2	39*
O=C(Cc1ccc2cccnc2c1)c1ccc(O)cc1O	1	-4	-3	-2	52*
Cc1cc(OC(C)C(=O)NCc2cccnc2)c2c3c(c(=O)oc2c1)CCC3 (stereo unspecified)	-2	-7	21	-4	6
Cc1ccccc1C(=O)Nc1cccc(C(=O)N/N=C/c2ccc3c(c2)OCO3)c1	-1	-7	-3	-14	32*
O=C(/C=C/Nc1cccc(C(F)(F)F)c1)c1ccc(Oc2ncccn2)cc1	6	-7	-1	2	32*
C[C@H](CO)N1C[C@H](C)[C@@H](CN(C)S(=O)(=O)c2cccs2)Oc2ccc(NC(=O)Nc3ccc(C(F)(F)F)cc3)cc2C1=O	0	-239	0	27*	5
COc1cc(/C=N/NC(N)=S)ccc1OCC(=O)Nc1ccc(C)cc1	0	4	2	1	40*
